The source made the active and inactive calls. Rule for the calls: active = hit-call score of the fitted dose curve at least 0.9, where 1 is the maximum; inactive = score below 0.9.
Columns and labels:
Settings in all cases: mRNA level, 48 h; actives raise or lower the signal
[1] = read-out: CFLAR gene, CFLAR (gene 8837); test: LTEA_HepaRG_CFLAR: Life Technologies and Expression Analysis (LTEA) Assay for CFLAR gene using HepaRG (AID 2283455)
In short: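 HepaRG cells were plated for 48 h, switched to serum-free induction medium, then exposed in duplicate for 48 h to 8 concentrations (top 100 uM, half-log steps, 0.5% DMSO). CFLAR mRNA was measured by qRT-PCR, normalized to ACTB, GAPDH and POLR2A.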

[2] = read-out: Forkhead box O1 (FOXO1), FOXO1 (gene 2308); test: LTEA_HepaRG_FOXO1: Life Technologies and Expression Analysis (LTEA) Assay for Forkhead box O1 (FOXO1) using HepaRG (AID 2283456)
In short: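 Differentiated human HepaRG cells in serum-free induction medium were exposed in duplicate for 48 h to eight half-log concentrations (top 100 uM, 0.5% DMSO). FOXO1 mRNA was measured by TaqMan qRT-PCR, normalised to ACTB, GAPDH and POLR2A, and fitted bidirectionally against DMSO.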

[3] = read-out: growth arrest and DNA damage 45 (GADD45A), GADD45A (gene 1647); test: LTEA_HepaRG_GADD45A: Life Technologies and Expression Analysis (LTEA) Assay for growth arrest and DNA damage 45 (GADD45A) using HepaRG (AID 2283458)
In short: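 Differentiated HepaRG cells exposed 48 h in serum-free induction medium to 8 concentrations, top 100 uM in half-log steps, 0.5% DMSO. GADD45A mRNA quantified by qRT-PCR, normalized to ACTB, GAPDH and POLR2A; bidirectional fit versus DMSO.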

[4] = read-out: Forkhead box O3 (FOXO3), FOXO3 (gene 2309); test: LTEA_HepaRG_FOXO3: Life Technologies and Expression Analysis (LTEA) Assay for Forkhead box O3 (FOXO3) using HepaRG (AID 2283459)
In short: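 Differentiated human HepaRG cells in serum-free induction medium were exposed in duplicate for 48 h to eight half-log concentrations up to 100 uM in 0.5% DMSO. FOXO3 mRNA was quantified by qRT-PCR, normalized to ACTB, GAPDH and POLR2A, with bidirectional fitting versus DMSO.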

[5] = read-out: ABC Transporter (ABCB1), ABCB1 (gene 5243); test: LTEA_HepaRG_ABCB1: Life Technologies and Expression Analysis (LTEA) Assay for ABC Transporter (ABCB1) using HepaRG (AID 2283460)
In short: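 Differentiated human HepaRG cells, plated 48 h then switched to serum-free induction medium, were exposed in duplicate to eight half-log concentrations up to 100 uM in 0.5% DMSO for 48 h. ABCB1 mRNA was measured by TaqMan qRT-PCR, normalized to ACTB/GAPDH/POLR2A.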

[6] = read-out: growth arrest and DNA damage 45 (GADD45B), GADD45B (gene 4616); test: LTEA_HepaRG_GADD45B: Life Technologies and Expression Analysis (LTEA) Assay for growth arrest and DNA damage 45 (GADD45B) using HepaRG (AID 2283461)
In short: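 qRT-PCR read-out (Fluidigm TaqMan, housekeeping-normalized) of mRNA change in human HepaRG cells after 48 h chemical exposure; 8-point curve, top 100 uM, half-log steps, 0.5% DMSO vehicle; gain or loss fitted relative to DMSO baseline.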

[7] = read-out: ABC Transporter (ABCC3), ABCC3 (gene 8714); test: LTEA_HepaRG_ABCC3: Life Technologies and Expression Analysis (LTEA) Assay for ABC Transporter (ABCC3) using HepaRG (AID 2283462)
In short: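 qRT-PCR read-out of ABCC3 transcript, normalized to three housekeeping genes (ACTB, GAPDH, POLR2A), after 48 h chemical exposure of human HepaRG cells. Eight half-log concentrations, highest 100 uM, in 0.5% DMSO; gain or loss fitted relative to DMSO baseline.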

[8] = read-out: ABC Transporter (ABCB11), ABCB11 (gene 8647); test: LTEA_HepaRG_ABCB11: Life Technologies and Expression Analysis (LTEA) Assay for ABC Transporter (ABCB11) using HepaRG (AID 2283463)
In short: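 Differentiated human HepaRG cells were exposed for 48 h in serum-free induction medium to eight half-log concentrations up to 100 uM in 0.5% DMSO. ABCB11 mRNA was quantified by qRT-PCR, normalized to ACTB, GAPDH and POLR2A, and fitted bidirectionally versus DMSO.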

[9] = read-out: ABC Transporter (ABCC2), ABCC2 (gene 1244); test: LTEA_HepaRG_ABCC2: Life Technologies and Expression Analysis (LTEA) Assay for ABC Transporter (ABCC2) using HepaRG (AID 2283464)
In short: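 qRT-PCR (TaqMan, Fluidigm array) read-out of ABCC2 mRNA, normalized to three housekeeping genes. Differentiated HepaRG cells were treated 48 h in serum-free induction medium with 8-point half-log series from 100 uM in 0.5% DMSO; curves fitted bidirectionally relative to DMSO.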

[10] = read-out: Broad substrate specificity ATP-binding cassette transporter ABCG2 (Homo sapiens) (UniProt Q9UNQ0); test: LTEA_HepaRG_ABCG2: Life Technologies and Expression Analysis (LTEA) Assay for ABC Transporter (ABCG2) using HepaRG (AID 2283465)
In short: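 Differentiated HepaRG cells in serum-free induction medium were exposed for 48 h, in duplicate, to eight half-log concentrations up to 100 uM in 0.5% DMSO. ABCG2 mRNA was measured by TaqMan qRT-PCR, normalized to ACTB, GAPDH and POLR2A, and fitted bidirectionally versus DMSO.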

[11] = read-out: ATP-citrate lyase (ACLY), ACLY (gene 47); test: LTEA_HepaRG_ACLY: Life Technologies and Expression Analysis (LTEA) Assay for ATP-citrate lyase (ACLY) using HepaRG (AID 2283466)
In short: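 Differentiated human HepaRG cells in serum-free induction medium exposed 48 h, in duplicate, to eight half-log concentrations from 100 uM top in 0.5% DMSO; ACLY mRNA measured by qRT-PCR, normalized to ACTB, GAPDH, POLR2A, fitted bidirectionally versus DMSO.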

[12] = read-out: Peroxisomal acyl-coenzyme A oxidase 1 (ACOX1) gene, ACOX1 (gene 51); test: LTEA_HepaRG_ACOX1: Life Technologies and Expression Analysis (LTEA) Assay for Peroxisomal acyl-coenzyme A oxidase 1 (ACOX1) gene using HepaRG (AID 2283467)
In short: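 Differentiated human HepaRG cells were exposed in duplicate for 48 h in serum-free induction medium to eight half-log concentrations up to 100 uM in 0.5% DMSO. ACOX1 mRNA was then quantified by TaqMan qRT-PCR, normalized to ACTB, GAPDH and POLR2A.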

[13] = read-out: Alkaline Phosphatase, Placental (ALPP) gene, ALPP (gene 250); test: LTEA_HepaRG_ALPP: Life Technologies and Expression Analysis (LTEA) Assay for Alkaline Phosphatase, Placental (ALPP) gene using HepaRG (AID 2283468)
In short: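 qRT-PCR readout of ALPP mRNA (Fluidigm TaqMan), normalized to ACTB/GAPDH/POLR2A, after 48 h chemical exposure of HepaRG cells; 8-point half-log series, top 100 uM, 0.5% DMSO vehicle. Bidirectional curve fit versus DMSO baseline.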

[14] = read-out: Bcl-2 (BAD) gene, BAD (gene 572); test: LTEA_HepaRG_BAD: Life Technologies and Expression Analysis (LTEA) Assay for Bcl-2 (BAD) gene using HepaRG (AID 2283469)
In short: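 Differentiated human HepaRG cells in serum-free induction medium were exposed in duplicate for 48 h to eight concentrations (top 100 uM, half-log steps, 0.5% DMSO). BAD mRNA was quantified by qRT-PCR normalised to ACTB, GAPDH and POLR2A, with bidirectional fitting versus DMSO.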

[15] = read-out: Bcl-2 (BAX) gene, BAX (gene 581); test: LTEA_HepaRG_BAX: Life Technologies and Expression Analysis (LTEA) Assay for Bcl-2 (BAX) gene using HepaRG (AID 2283470)
In short: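 Differentiated HepaRG cells exposed 48 h in serum-free induction medium, eight half-log concentrations from 100 uM, in duplicate, 0.5% DMSO vehicle. BAX mRNA by TaqMan qRT-PCR, normalised to ACTB, GAPDH and POLR2A.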

[16] = read-out: adenosine kinase (ADK) gene, ADK (gene 132); test: LTEA_HepaRG_ADK: Life Technologies and Expression Analysis (LTEA) Assay for adenosine kinase (ADK) gene using HepaRG (AID 2283471)
In short: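 HepaRG (human liver), 48 h chemical exposure, 8-pt half-log series, top 100 uM, 0.5% DMSO vehicle. Readout: ADK mRNA by qRT-PCR vs housekeeping genes; bidirectional curve fit relative to DMSO baseline.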

[17] = read-out: Alpha-fetoprotein (AFP) gene, AFP (gene 174); test: LTEA_HepaRG_AFP: Life Technologies and Expression Analysis (LTEA) Assay for Alpha-fetoprotein (AFP) gene using HepaRG (AID 2283472)
In short: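 Differentiated human HepaRG cells exposed 48 h in serum-free induction medium, 8-point half-log series from 100 uM in 0.5% DMSO, duplicate. AFP mRNA by qRT-PCR, normalized to ACTB, GAPDH, POLR2A; bidirectional fit vs DMSO.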

BCL2L11 (gene 10018) = test: LTEA_HepaRG_BCL2L11: Life Technologies and Expression Analysis (LTEA) Assay for Bcl-2 (BCL2L11) gene using HepaRG (AID 2283473)
In short: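 HepaRG, 48 h exposure, 8-pt half-log series from 100 uM in 0.5% DMSO, duplicates; qRT-PCR (Fluidigm TaqMan) for BCL2L11, housekeeping-normalized; bidirectional curve fit relative to DMSO baseline.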

Measured: outcome

Broad substrate specificity ATP-binding cassette transporter ABCG2 (Homo sapiens), sequence (Q9UNQ0 whole entry, looked up): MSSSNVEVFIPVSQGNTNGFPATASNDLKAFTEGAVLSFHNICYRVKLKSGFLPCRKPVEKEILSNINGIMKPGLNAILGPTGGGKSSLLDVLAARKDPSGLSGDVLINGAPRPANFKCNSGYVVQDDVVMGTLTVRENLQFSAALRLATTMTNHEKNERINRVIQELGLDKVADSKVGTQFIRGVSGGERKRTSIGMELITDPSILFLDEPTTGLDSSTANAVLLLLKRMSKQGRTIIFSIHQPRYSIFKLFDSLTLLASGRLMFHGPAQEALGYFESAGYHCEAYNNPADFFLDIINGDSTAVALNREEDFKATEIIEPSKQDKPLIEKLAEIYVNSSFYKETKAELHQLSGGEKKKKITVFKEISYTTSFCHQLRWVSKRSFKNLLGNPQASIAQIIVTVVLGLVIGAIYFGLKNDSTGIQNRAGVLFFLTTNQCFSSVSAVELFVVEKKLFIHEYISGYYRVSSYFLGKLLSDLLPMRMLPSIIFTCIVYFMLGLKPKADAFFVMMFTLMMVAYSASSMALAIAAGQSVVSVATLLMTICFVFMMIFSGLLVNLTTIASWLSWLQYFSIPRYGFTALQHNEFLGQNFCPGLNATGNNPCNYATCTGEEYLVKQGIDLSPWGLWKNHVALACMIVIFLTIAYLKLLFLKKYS

c1cc[n+]2c(c1)-c1cccc[n+]1CC2
inactive: [1] | [2] | [3] | [4] | [5] | [6] | [7] | [8] | [9] | [10] | [11] | [12] | [13] | [14] | [15] | [16] | [17] | BCL2L11 (gene 10018)
